# In paper PMC7862700, “An all-to-all approach to the identification of sequence-specific readers for epigenetic DNA modifications on cytosine”:
# Key:
# Test in all cases: DAPPL (digital affinity profiling via proximity ligation, sequencing); 10 mM Tris-HCl pH 7.5, 50 mM NaCl, 1 mM DTT, 4% glycerol, room temperature, 30 min; GST-TFs on glutathione beads, 16-mer random dsDNA library, 0.1% formaldehyde crosslink after washing; high values mean tight binding
# FLI1 = target: T1, FLI1 (Homo sapiens, UniProt Q01543 1-452); details: protein: recombinant; tags: N-terminal GST; dsDNA, one strand shown
# T1 sequence: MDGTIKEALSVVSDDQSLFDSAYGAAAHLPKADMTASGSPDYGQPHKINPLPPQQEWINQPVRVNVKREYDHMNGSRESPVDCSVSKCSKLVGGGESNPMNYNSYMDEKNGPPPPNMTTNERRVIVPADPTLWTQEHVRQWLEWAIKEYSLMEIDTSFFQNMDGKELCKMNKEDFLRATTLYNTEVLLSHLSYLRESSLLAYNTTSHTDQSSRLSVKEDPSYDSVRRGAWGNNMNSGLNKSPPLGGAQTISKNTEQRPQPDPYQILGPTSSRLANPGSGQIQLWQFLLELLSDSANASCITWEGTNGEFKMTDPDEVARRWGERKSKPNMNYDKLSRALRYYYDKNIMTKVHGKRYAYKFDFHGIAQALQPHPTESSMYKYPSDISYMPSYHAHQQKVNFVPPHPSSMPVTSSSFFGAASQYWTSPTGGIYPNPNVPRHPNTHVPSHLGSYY
# Method in brief: (§1)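 The binding signal reported is, for every hexamer, its read frequency for a factor over its read frequency for the tag-only sample. Reads came from pools of yeast-expressed, GST-fused human transcription factors on glutathione beads, barcoded with DNA and mixed with that sample, which were incubated with 200 nmole of a random double-stranded 16-mer DNA library in Tris/NaCl/DTT/glycerol buffer at room temperature for 30 min. After washing, the pools were crosslinked with 0.1% formaldehyde, proximity-ligated with BsaI/T4 ligase for 1 h at 37 °C, PCR-amplified and sequenced on an Illumina NextSeq500.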
# ELK1 = target: T2, ELK1 (Homo sapiens, UniProt P19419 1-428); details: protein: recombinant; tags: N-terminal GST; dsDNA, one strand shown
# T2 sequence: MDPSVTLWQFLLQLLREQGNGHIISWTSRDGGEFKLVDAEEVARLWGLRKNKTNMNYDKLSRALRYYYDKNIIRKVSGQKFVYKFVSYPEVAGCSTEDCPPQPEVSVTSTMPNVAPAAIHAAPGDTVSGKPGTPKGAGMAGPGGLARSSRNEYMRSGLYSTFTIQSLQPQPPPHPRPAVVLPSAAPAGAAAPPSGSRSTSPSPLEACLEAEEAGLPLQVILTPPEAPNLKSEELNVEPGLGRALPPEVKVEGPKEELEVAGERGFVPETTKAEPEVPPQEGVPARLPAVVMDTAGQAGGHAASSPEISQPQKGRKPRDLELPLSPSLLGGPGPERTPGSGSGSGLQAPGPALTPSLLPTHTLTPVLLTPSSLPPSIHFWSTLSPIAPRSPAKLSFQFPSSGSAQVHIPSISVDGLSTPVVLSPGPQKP
# Method in brief: as §1
# GABPA = target: T3, GABPA (Homo sapiens, UniProt Q06546 1-454); details: protein: recombinant; tags: N-terminal GST; dsDNA, one strand shown
# T3 sequence: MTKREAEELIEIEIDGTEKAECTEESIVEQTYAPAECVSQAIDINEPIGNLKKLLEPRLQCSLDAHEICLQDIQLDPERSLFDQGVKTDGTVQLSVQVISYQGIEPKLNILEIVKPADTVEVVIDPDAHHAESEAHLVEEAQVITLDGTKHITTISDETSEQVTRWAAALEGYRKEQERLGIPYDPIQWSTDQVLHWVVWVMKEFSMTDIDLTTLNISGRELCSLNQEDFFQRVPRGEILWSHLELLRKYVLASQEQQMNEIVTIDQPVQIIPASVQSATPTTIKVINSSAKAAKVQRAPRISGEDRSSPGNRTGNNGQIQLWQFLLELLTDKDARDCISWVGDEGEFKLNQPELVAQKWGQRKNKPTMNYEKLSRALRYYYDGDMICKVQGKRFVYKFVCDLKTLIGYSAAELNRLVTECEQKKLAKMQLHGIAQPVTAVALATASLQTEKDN
# Method in brief: as §1
# ERG = target: T4, ERG (Homo sapiens, UniProt P11308 1-479); details: protein: recombinant; tags: N-terminal GST; dsDNA, one strand shown
# T4 sequence: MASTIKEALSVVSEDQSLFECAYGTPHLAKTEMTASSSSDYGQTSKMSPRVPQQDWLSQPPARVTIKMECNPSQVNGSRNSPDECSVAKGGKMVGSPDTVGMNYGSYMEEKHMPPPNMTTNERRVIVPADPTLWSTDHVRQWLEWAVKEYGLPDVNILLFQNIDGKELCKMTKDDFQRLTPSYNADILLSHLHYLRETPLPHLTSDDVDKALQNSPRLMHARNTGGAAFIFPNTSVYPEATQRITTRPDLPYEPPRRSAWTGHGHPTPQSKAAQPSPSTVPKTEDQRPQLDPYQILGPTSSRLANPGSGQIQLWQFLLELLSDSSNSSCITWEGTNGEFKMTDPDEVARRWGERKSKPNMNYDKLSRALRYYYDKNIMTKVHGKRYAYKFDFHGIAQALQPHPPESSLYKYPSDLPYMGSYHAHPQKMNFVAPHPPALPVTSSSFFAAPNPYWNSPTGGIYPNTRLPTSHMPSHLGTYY
# Method in brief: as §1
# ELF1 = ELF1 (Homo sapiens, UniProt P32519 1-619); details: protein: recombinant; tags: N-terminal GST; dsDNA, one strand shown
# Method in brief: as §1
# EHF = target: T5, EHF (Homo sapiens, UniProt Q9NZC4 1-300); details: protein: recombinant; tags: N-terminal GST; dsDNA, one strand shown
# T5 sequence: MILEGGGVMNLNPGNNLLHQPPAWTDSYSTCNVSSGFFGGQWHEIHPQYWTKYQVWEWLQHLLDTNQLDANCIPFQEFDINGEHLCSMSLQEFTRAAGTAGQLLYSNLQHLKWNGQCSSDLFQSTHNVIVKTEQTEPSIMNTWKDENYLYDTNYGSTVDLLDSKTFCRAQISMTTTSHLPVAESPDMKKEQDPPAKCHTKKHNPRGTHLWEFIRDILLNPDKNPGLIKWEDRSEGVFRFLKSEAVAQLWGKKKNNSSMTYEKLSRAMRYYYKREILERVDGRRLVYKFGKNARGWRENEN
# Method in brief: as §1
# SPI1 = SPI1 (Homo sapiens, UniProt P17947 1-270); details: protein: recombinant; tags: N-terminal GST; dsDNA, one strand shown
# Method in brief: as §1
# SPIB = SPIB (Homo sapiens, UniProt Q01892 1-262); details: protein: recombinant; tags: N-terminal GST; dsDNA, one strand shown
# Method in brief: as §1
# ELK3 = target: T6, ELK3 (Homo sapiens, UniProt P41970 1-407); details: protein: recombinant; tags: N-terminal GST; dsDNA, one strand shown
# T6 sequence: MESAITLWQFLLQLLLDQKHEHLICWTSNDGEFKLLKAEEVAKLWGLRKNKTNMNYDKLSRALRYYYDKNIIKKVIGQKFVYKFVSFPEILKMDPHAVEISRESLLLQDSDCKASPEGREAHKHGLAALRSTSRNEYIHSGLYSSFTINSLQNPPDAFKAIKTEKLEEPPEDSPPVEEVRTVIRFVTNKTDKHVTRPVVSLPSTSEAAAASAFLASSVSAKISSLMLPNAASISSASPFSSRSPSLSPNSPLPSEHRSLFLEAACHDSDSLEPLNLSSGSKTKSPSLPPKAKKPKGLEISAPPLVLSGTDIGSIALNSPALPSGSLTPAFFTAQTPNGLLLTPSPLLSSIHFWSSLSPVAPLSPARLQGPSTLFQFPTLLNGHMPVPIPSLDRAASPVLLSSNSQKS
# Method in brief: as §1
# FEV = target: T7, FEV (Homo sapiens, UniProt Q99581 1-238); details: protein: recombinant; tags: N-terminal GST; dsDNA, one strand shown
# T7 sequence: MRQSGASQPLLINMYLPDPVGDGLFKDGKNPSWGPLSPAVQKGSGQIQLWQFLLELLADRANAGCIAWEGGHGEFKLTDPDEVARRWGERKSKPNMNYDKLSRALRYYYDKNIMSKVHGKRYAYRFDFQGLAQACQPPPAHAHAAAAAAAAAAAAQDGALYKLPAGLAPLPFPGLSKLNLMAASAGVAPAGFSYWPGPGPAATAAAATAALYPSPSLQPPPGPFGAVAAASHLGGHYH
# Method in brief: as §1
# ETV5 = ETV5 (Homo sapiens, UniProt P41161 1-510); details: protein: recombinant; tags: N-terminal GST; dsDNA, one strand shown
# Method in brief: as §1
# HSF1 = HSF1 (Homo sapiens, UniProt Q00613 1-529); details: protein: recombinant; tags: N-terminal GST; chain copies: 3; dsDNA, one strand shown
# Method in brief: as §1
# SPIC = target: T8, SPIC (Homo sapiens, UniProt Q8N5J4 1-248); details: protein: recombinant; tags: N-terminal GST; dsDNA, one strand shown
# T8 sequence: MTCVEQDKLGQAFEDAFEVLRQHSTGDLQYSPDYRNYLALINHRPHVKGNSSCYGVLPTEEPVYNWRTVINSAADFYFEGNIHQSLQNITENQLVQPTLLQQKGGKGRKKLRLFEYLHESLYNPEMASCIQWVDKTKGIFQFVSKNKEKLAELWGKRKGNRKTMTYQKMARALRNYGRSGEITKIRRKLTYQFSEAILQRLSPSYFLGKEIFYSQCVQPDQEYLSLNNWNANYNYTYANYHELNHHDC
# Method in brief: as §1
# ELF4 = ELF4 (Homo sapiens, UniProt Q99607 1-663); details: protein: recombinant; tags: N-terminal GST; dsDNA, one strand shown
# Method in brief: as §1
# ELK4 = target: T9, ELK4 (Homo sapiens, UniProt P28324-2 1-405); details: protein: recombinant; tags: N-terminal GST; dsDNA, one strand shown
# T9 sequence: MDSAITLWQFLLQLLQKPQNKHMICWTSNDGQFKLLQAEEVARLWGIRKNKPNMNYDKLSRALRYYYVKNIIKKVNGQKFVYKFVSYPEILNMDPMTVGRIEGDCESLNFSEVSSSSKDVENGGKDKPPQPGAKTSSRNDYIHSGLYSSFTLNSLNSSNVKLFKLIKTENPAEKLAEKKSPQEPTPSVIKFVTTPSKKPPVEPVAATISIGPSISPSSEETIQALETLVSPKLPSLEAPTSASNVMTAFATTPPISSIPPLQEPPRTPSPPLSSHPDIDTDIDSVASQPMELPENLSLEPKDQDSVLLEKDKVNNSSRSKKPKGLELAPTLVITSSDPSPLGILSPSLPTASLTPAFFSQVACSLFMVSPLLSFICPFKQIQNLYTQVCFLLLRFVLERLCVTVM
# Method in brief: as §1
# ETV2 = target: T10, ETV2 (Homo sapiens, UniProt O00321 1-342); details: protein: recombinant; tags: N-terminal GST; dsDNA, one strand shown
# T10 sequence: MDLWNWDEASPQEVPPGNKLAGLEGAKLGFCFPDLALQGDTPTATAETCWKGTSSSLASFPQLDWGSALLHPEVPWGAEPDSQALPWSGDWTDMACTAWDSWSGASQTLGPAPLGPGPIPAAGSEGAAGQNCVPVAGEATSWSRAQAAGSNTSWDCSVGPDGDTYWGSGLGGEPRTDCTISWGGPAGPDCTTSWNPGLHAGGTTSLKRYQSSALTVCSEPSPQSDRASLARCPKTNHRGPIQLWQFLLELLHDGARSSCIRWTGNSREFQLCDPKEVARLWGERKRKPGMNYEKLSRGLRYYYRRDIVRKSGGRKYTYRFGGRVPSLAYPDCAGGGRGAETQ
# Method in brief: as §1
# ELF3 = target: T11, ELF3 (Homo sapiens, UniProt P78545 1-371); details: protein: recombinant; tags: N-terminal GST; dsDNA, one strand shown
# T11 sequence: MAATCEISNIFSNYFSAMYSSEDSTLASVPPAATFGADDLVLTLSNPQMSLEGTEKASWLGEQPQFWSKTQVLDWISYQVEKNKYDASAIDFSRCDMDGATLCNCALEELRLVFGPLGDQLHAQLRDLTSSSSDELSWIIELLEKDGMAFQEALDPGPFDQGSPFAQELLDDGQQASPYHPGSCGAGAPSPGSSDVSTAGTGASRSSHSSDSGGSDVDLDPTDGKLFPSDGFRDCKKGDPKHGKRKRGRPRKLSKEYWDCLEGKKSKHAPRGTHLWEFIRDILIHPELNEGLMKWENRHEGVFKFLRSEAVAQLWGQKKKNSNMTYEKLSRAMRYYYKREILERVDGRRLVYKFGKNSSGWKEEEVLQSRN
# Method in brief: as §1
# CRX = CRX (Homo sapiens, UniProt O43186 1-299); details: protein: recombinant; tags: N-terminal GST; dsDNA, one strand shown
# Method in brief: as §1
# ETV1 = ETV1 (Homo sapiens, UniProt P50549 1-477); details: protein: recombinant; tags: N-terminal GST; dsDNA, one strand shown
# Method in brief: as §1
# Sequence of SPIB (Q01892 whole entry): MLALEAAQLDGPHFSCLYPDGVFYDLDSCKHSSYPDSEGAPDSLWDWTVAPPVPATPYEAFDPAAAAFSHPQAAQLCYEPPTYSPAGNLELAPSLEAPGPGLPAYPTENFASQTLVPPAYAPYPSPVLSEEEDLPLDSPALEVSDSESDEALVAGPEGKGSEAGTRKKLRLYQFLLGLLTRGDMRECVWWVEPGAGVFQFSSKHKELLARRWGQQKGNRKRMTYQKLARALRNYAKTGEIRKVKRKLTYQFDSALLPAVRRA
# Sequence of ETV1 (P50549 whole entry): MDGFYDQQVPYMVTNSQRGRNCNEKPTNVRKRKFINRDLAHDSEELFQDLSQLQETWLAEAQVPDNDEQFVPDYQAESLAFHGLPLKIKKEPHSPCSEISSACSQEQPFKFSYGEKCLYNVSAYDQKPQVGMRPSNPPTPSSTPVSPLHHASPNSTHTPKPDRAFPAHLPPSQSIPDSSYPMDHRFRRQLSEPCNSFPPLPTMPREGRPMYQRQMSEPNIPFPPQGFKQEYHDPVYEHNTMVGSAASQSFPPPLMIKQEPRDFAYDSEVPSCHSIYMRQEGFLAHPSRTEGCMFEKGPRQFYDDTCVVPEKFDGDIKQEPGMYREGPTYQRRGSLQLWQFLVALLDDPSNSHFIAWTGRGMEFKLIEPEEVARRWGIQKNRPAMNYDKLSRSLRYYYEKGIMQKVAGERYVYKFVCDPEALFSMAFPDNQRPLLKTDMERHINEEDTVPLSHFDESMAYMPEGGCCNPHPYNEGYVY
# Sequence of ELF4 (Q99607 whole entry): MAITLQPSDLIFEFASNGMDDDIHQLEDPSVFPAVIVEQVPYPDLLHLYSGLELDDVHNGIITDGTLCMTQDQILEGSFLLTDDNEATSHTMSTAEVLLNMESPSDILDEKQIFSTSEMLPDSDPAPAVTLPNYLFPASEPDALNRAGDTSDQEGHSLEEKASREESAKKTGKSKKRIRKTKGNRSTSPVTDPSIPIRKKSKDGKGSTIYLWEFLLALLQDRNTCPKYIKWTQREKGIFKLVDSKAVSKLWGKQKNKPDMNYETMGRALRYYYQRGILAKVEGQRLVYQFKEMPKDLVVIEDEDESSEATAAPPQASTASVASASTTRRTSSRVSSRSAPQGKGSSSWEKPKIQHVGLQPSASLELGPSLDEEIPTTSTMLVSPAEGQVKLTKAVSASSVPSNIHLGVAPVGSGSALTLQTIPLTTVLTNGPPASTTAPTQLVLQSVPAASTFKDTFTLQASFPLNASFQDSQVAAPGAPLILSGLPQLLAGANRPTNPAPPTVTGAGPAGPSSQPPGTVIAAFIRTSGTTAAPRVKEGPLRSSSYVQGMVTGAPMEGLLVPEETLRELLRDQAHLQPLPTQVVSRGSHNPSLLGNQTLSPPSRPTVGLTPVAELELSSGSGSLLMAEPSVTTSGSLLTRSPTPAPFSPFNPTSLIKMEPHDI
# Sequence of HSF1 (Q00613 whole entry): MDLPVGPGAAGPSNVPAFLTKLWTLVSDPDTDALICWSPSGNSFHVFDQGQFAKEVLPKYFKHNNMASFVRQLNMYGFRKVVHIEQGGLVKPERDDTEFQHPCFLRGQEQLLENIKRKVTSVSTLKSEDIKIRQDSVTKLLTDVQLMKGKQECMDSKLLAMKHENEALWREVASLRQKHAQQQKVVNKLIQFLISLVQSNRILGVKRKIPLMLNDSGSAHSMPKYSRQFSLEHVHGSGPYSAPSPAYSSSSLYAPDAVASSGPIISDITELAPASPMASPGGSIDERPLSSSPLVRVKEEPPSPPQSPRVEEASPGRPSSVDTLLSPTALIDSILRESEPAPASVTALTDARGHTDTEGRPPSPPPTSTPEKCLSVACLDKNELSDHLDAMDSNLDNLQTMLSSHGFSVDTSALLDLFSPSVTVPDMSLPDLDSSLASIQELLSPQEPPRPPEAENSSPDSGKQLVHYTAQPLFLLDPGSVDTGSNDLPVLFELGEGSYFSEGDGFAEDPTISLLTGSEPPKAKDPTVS
# Sequence of CRX (O43186 whole entry): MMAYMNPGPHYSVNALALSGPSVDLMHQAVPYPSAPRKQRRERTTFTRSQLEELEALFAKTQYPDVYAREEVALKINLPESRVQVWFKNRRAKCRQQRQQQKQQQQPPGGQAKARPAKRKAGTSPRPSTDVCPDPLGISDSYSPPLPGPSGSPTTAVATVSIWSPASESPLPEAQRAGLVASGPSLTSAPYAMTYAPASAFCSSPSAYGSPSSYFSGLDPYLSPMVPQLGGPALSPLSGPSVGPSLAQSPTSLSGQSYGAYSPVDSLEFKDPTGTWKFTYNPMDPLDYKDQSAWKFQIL
# Sequence of ETV5 (P41161 whole entry): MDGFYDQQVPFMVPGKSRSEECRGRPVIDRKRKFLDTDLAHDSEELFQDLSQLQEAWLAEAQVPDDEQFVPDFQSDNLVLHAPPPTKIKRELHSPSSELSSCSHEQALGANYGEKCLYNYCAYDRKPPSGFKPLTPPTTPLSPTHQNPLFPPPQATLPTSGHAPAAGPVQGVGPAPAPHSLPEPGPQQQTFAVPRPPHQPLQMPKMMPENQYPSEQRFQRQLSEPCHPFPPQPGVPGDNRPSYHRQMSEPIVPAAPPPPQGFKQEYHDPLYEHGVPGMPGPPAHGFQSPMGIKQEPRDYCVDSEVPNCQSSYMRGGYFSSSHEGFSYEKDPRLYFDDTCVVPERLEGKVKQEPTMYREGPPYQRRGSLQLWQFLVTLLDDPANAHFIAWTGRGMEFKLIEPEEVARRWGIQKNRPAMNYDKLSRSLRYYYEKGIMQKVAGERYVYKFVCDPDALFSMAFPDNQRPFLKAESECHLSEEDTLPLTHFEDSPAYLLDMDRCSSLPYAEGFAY
# Sequence of ELF1 (P32519 whole entry): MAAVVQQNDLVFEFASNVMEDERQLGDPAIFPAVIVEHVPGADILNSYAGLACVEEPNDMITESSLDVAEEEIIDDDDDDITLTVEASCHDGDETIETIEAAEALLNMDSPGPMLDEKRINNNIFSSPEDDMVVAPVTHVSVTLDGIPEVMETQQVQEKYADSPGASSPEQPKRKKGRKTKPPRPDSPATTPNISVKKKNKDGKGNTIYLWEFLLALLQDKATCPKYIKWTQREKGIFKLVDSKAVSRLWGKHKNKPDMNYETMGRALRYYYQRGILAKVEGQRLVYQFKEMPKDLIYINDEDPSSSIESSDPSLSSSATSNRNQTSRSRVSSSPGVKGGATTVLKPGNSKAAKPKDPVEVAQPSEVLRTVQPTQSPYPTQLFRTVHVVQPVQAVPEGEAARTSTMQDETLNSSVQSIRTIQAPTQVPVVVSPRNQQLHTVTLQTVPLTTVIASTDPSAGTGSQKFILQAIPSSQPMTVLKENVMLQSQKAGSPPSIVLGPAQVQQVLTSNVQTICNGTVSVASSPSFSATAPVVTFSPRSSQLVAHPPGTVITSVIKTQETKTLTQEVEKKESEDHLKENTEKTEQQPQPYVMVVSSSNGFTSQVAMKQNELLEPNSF
sequence,measurement,setting,value
ATGGAA,binding signal,FLI1,"1.17 fold enrichment (6-mer frequency, TF over GST control)"
same,binding signal,ELK1,"1.11 fold enrichment (6-mer frequency, TF over GST control)"
same,binding signal,GABPA,"1.18 fold enrichment (6-mer frequency, TF over GST control)"
same,binding signal,ERG,"1.26 fold enrichment (6-mer frequency, TF over GST control)"
same,binding signal,ELF1,"1.16 fold enrichment (6-mer frequency, TF over GST control)"
same,binding signal,EHF,"1.2 fold enrichment (6-mer frequency, TF over GST control)"
same,binding signal,SPI1,"1.18 fold enrichment (6-mer frequency, TF over GST control)"
same,binding signal,SPIB,"1.19 fold enrichment (6-mer frequency, TF over GST control)"
same,binding signal,ELK3,"1.11 fold enrichment (6-mer frequency, TF over GST control)"
same,binding signal,FEV,"1.16 fold enrichment (6-mer frequency, TF over GST control)"
same,binding signal,ETV5,"1.16 fold enrichment (6-mer frequency, TF over GST control)"
same,binding signal,HSF1,"1.86 fold enrichment (6-mer frequency, TF over GST control)"
same,binding signal,SPIC,"1.22 fold enrichment (6-mer frequency, TF over GST control)"
same,binding signal,ELF4,"1.19 fold enrichment (6-mer frequency, TF over GST control)"
same,binding signal,ELK4,"1.13 fold enrichment (6-mer frequency, TF over GST control)"
same,binding signal,ETV2,"1.26 fold enrichment (6-mer frequency, TF over GST control)"
same,binding signal,ELF3,"1.16 fold enrichment (6-mer frequency, TF over GST control)"
same,binding signal,CRX,"1.22 fold enrichment (6-mer frequency, TF over GST control)"
same,binding signal,ETV1,"1.24 fold enrichment (6-mer frequency, TF over GST control)"
